Records with an inconclusive call do not appear. The source made the active and inactive calls. How the source made its calls: active means hit-call score of the fitted dose curve at least 0.9, where 1 is the maximum; inconclusive means response in the unintended direction; inactive means score below 0.9.

The test can be described thus: ATG_M_19_TRANS: Attagene TRANS-FACTORIAL HepG2 Assay for M19 Transcription Factor (Internal Marker) (AID 2282974). The conditions noted are these: HepG2 Attagene TRANS-FACTORIAL M19 internal marker reporter. The method in brief:
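After transfection of HepG2 with GAL4-UAS-driven reporter constructs, cells are dosed for 24 h. Total RNA is reverse-transcribed, reporter sequences PCR-amplified and labelled, then HpaI-digested and sized by capillary electrophoresis.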
As for `COc1cc(Cl)c(OC)cc1N`, the call was inactive. On to `CC=CC=CCOC(=O)C(C)C`, for which the compound was called inactive. The value for `CCc1cc(C(C)(C)C)c(O)c(C(C)(C)C)c1` was “inactive”; that for `CCOC(=O)c1ccc(N)cc1` was “inactive”. With `CCCSc1ccc2nc(NC(=O)OC)[nH]c2c1`, the compound was classed as inactive. As to `CCOC(=O)CC(C)O` (configuration not stated), the outcome was inactive. For `CCCCCCCCCC(C)C=O` (configuration not stated), the compound was classed as inactive. The value for `CC1=C(Br)C(=O)C(Br)=C/C1=C(/c1ccccc1S(=O)(=O)O)c1cc(Br)c(O)c(Br)c1C` was “inactive”; that for `Cc1ncc[nH]1` was “inactive”. The value for `COc1cc([C@@H]2c3cc4c(cc3[C@@H](O[C@@H]3O[C@@H]5CO[C@@H](C)O[C@H]5[C@H](O)[C@H]3O)[C@H]3COC(=O)[C@H]23)OCO4)cc(OC)c1O` was “inactive”; that for `CN(C)CCOc1ccc(/C(=C(/CCCl)c2ccccc2)c2ccccc2)cc1` was “inactive”; that for `C[C@H]1O[C@@H](O[C@H]2[C@@H](O)C[C@H](O[C@H]3[C@@H](O)C[C@H](O[C@H]4CC[C@@]5(C)[C@H](CC[C@@H]6[C@@H]5C[C@@H](O)[C@]5(C)[C@@H](C7=CC(=O)OC7)CC[C@]65O)C4)O[C@@H]3C)O[C@@H]2C)C[C@H](O)[C@@H]1O` was “inactive”. The value for `CC(C)Nc1nc(N)nc(Cl)n1` was “inactive”; that for `CCOC(=O)C1OC1c1ccccc1` (configuration not stated) was “inactive”; that for `CCCCCCCCCCCCS(=O)(=O)Cl` was “inactive”. Take `C=C(C)[C@@H]1CC=C(C)C(=O)C1`: the compound was classed as inactive.

`Nc1ccc2cc(S(=O)(=O)O)cc(O)c2c1N=Nc1ccccc1C(F)(F)F`: the outcome was inactive.

The record behind these values is PubChem BioAssay (EPA / NIEHS).
